Screening data as filed in PubChem BioAssay.
An excerpt weighted towards active compounds, which were near 2.5% of everything screened.
Anesthetic bind: candidate novel general anesthetic via apoferritin binding | P02791 | apoferritin/1-aminoanthracene competitive binding, fluorescence | Potency, µM (highest dose often 77.5 µM), without a hit: at the top dose activity change, negative = displacement, hits mostly inhibitors | 0.074% of 350,000 active; also: potency is read from the fitted curve at half-maximal effect; % is scaled to controls: 0 for no effect and ±100 for the full control effect; nearly all actives have a fitted effect of over 20% in size
Target sequence (P02791 2-175 limits assumed): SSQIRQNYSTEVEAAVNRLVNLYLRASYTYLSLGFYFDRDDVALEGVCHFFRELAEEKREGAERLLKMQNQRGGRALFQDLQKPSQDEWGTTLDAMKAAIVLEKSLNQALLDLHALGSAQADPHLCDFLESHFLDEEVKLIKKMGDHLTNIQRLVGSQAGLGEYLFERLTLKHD
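Horse-spleen apoferritin (10 uM) was mixed with 50% saturated 1-aminoanthracene in PBS, exposed to compounds for 10 min at room temperature, and read for fluorescence (ex 380 nm, em 535 nm). Competitive displacement was fitted with a four-parameter Hill equation.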
Mito fusion act: inhibitors of mitochondrial division or activators of mitochondrial fusion; 0.23% of 320,000 active; Potency, µM (top dose mostly 46.1 µM), for the others: at the highest dose growth rescue (activation), actives largely listed as activators; S. cerevisiae fusion-defective mutant growth rescue, CellTiterGlo 48 h; also: potency is read from the fitted curve at half-maximal effect; % of control where 0% means no effect; nearly all actives have a fitted effect of over 45% in size
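Compounds are tested for their ability to restore growth of mitochondrial fusion-defective yeast strains at non-permissive 37C in YPEG medium over 48 hours. Viability is quantified by luciferase luminescence.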
CCT modulator: modulators of cytosolic chaperonin (CCT/TRiC) activity; purified chaperonin ATPase assay, HTRF ADP detection, 30 min; activity change, % (test concentration not listed), hits read low; 0.3% of 360,000 active; AID 651819; in the data active = activity change below about -30%; also: % is scaled to controls: 0 for no effect and ±100 for the full control effect
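TRiC (40 or 20 nM final, by batch activity) in 30 mM Tris pH 7.4, 100 mM KCl, 5 mM MgCl2, 1 mM DTT was treated with compound at 76 uM single dose, then 10 uM ATP, 30 min at 37 °C. ADP was read by HTRF Transcreener.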
Akt phos inh: Akt phosphorylation inhibition; Neuro2A IGF-stimulated pAkt S473 HTRF, 20 min; hits give low values; activity change, % for hits at 50 µM; 0.32% of 360,000 active; in the data active = activity change below about -80%; inconclusive = mostly about -51% to -80%; also: % is scaled to controls: 0 for no effect and ±100 for the full control effect
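Neuro2A cells in DMEM with 0.5% FBS, overnight at 37 deg C, given compound at single 50 µM final, then IGF (6 nM final) for 20 min at 37 deg C. Lysed; phospho-Akt Ser473 by HTRF after 24 h, 665/615 ratio.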
aSyn yeast inh: inhibitors of alpha-synuclein toxicity in yeast; Yeast expressing alpha-synuclein, growth rescue, BacTiter-Glo, 24 h; Potency, µM (doses to about 46.1 µM), for inactives: at the top dose growth rescue (activation), most hits filed as activators; 0.14% of 370,000 active; also: potency is read from the fitted curve at half-maximal effect; % of control where 0% means no effect; nearly all actives have a fitted effect of over 65% in size
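Screening used galactose-induced yeast with toxic alpha-synuclein levels, exposed to compound for 24 hr at 30 deg C. Cell growth, read with BacTiter-Glo luminescence, gave the measured signal.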
TDP-43 yeast inh: TDP-43 toxicity inhibition in yeast; TDP-43 expressing yeast growth rescue, BacTiter-Glo, 24 h; Potency, µM (titrated, usually from 46.1 µM), for inactives: top-dose growth rescue (activation), most hits filed as activators; 1.8% of 410,000 active; also: potency is read from the fitted curve at half-maximal effect; % of control where 0% means no effect; nearly all actives have a fitted effect of over 50% in size
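Yeast cells expressing TDP-43 under galactose induction are exposed to compounds for 24 hr at 30 deg C. BacTiter-Glo luminescence measures growth, so protective compounds score as activators.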
Numbers without * were called inactive; i = inactive; u = inconclusive; x = no result shown; [ ] = dose if it differs, or a comment. Unless noted, calls follow the shape of the dose curve; as a rule, active = well fitted curve in the direction sought with a large enough effect; inconclusive = small, poorly fitted or top-dose-only effect, or another doubt; inactive = no such curve, though single readings can be large; an effect the other way counts as inactive or inconclusive.

SMILES | Anesthetic bind | Mito fusion act | CCT modulator | Akt phos inh | aSyn yeast inh | TDP-43 yeast inh
CCCOC(=O)c1ccc(NC(=O)c2ccc(Br)o2)cc1 | -19.8% | 22.4µM* | 0.7 | i | -1.0% | 16.3%
NC(=O)c1c(NC(=O)c2noc3c2CCCC3)sc2c1CCCC2 | 8.6% | x | x | x | x | 15.5%
CC(C)C[C@H](NC(=O)[C@@H]1CCCN1C(=O)[C@H](Cc1ccccc1)NC(=O)[C@H](C)NC(=O)[C@H](CCC(=O)O)NC(=O)[C@H](C)NC(=O)[C@H](CO)NC(=O)[C@H](CCC(=O)O)NC(=O)[C@H](CC(=O)O)NC(=O)[C@H](CCC(=O)O)NC(=O)[C@H](C)NC(=O)CNC(=O)[C@H](CC(N)=O)NC(=O)[C@@H]1CCCN1C(=O)[C@H](Cc1ccc(O)cc1)NC(=O)[C@@H](NC(=O)[C@H](CCCCN)NC(=O)[C@@H](NC(=O)[C@@H]1CCCN1C(=O)[C@@H](N)CCCNC(=N)N)C(C)C)C(C)C)C(=O)N[C@@H](CCC(=O)O)C(=O)N[C@@H](Cc1ccccc1)C(=O)O | 6.8% | x | x | x | x | x
Cc1ccc(CNC(=O)C2(C)CCN2C(=O)Cc2ccc(-c3ccccc3)cc2)cc1 (stereo not drawn) | x | x | 0.1 | i | u | 35.5µM*
COCCN(CC(=O)NC1CCCCC1)C(=O)/C=C/C(=O)c1ccc(OC)cc1O | -14.7% | -0.3% | -0.1 | i | 11.0% | 14.1µM*
CCOC(=O)C1CCN(C(=O)c2ccc(C)c(NC(=O)c3nsc4ccccc34)c2)CC1 | -11.7% | x | x | x | x | 35.5µM*
O=C(Oc1ccccc1C(=O)Nc1ccccc1)c1ccccc1Br | -17.1% | 15.8µM* | -0.4 | i | -2.1% | 11.2µM*
CC(C)N(C(=O)[C@H]1CC(CC(=O)NCC23CC4CC(CC(C4)C2)C3)C(=O)N2CCc3c([nH]c4ccccc34)[C@]12C)C(C)C (stereo partly drawn) | x | x | -3.4 | i | u | 22.4µM*
Clc1cccc(NCc2nnc(SCc3ccccc3Cl)o2)c1 | u | u | -4.8 | i | 20µM* | 12.6µM*
C=CCCC(=O)N1CCC(CCC(=O)NC2CC2)CC1 | -3.0% | -4.3% | 0.8 | i | -5.2% | -3.9%
O=S(=O)(NCC(c1cccs1)S(=O)(=O)c1ccccc1)c1ccccc1 (stereo not drawn) | 4.2% | x | x | x | x | 2.82µM*
CCCCOc1ccc(C(=O)Nc2ccc3c(c2)CCCN3S(=O)(=O)c2ccc(C)cc2)cc1 | 61.3% | x | x | x | x | 0.0%[9.22 µM]
Brc1cccc(-c2nc3c4ccccc4ccn3c2Cc2ccsc2)c1 | x | x | -1.3 | i | 0.3% | u
CO[C@H]1COC(=O)[C@H](C)NC(=O)C/C=C\[C@@H](C)[C@@H](NS(=O)(=O)c2ccc(C)cc2)COC(=O)C/C=C\[C@@H]1C | -5.1%[15.3 µM] | x | x | x | x | x
O=C(Nc1ncc2c(n1)-c1ccccc1CC2)c1ccccc1 | -22.2% | -2.8% | 0.5 | i | -0.9% | 12.6µM*
COc1ccc([C@@H]2CC(=O)c3c(O)cc(O[C@@H]4O[C@H](CO)[C@@H](O)[C@H](O)[C@H]4O[C@@H]4O[C@@H](C)[C@H](O)[C@@H](O)[C@H]4O)cc3O2)cc1 | -1.4% | x | x | x | x | x
COc1ccc(S(=O)(=O)NCCc2sc(-c3cccc(F)c3)nc2C)cc1 | -10.3% | x | x | x | x | 25.1µM*
S=C(NCCSCc1ccc(Cl)c(Cl)c1)Nc1ccccc1 | x | x | -1.2 | i | 9.2% | 11.2µM*
COc1cccc(OCc2cc(C3Nc4ccccc4C(=O)N3c3ccccc3)ccc2OC)c1 (stereo not drawn) | x | x | x | x | 17.3% | x
Cc1c(OC(C)C(=O)NCC2CCC(C(=O)O)CC2)ccc2c3c(c(=O)oc12)CCCC3 (stereo not drawn) | -5.4% | -10.5% | -36.7* | i | 2.7% | -0.2%
CCc1ccccc1NC(=O)c1cnn(-c2ccccc2)c1C | -4.8% | 0.5% | -1.6 | i | -36.8% | 14.1µM*
Cc1cc(Cl)ccc1OCC(=O)Nc1ccccc1N1CCOCC1 | -1.2% | -6.3% | -1.4 | i | 2.2% | 12.6µM*
Cc1ccccc1C(=O)Oc1ccc2ccc(O)cc2c1 | u | 5.2% | -1.6 | i | -9.0% | 17.8µM*
COc1ccccc1C(=O)OCc1cc(=O)n2ccsc2n1 | x | x | 2.7 | i | 12.1% | 15.8µM*
O=[N+]([O-])c1ccc(O)c(/C=N/Nc2nc3ccccc3[nH]2)c1 | 4.0% | -3.2% | -6.8 | i | 5.2% | 18.9%
SMILES | Anesthetic bind | Mito fusion act | CCT modulator | Akt phos inh | aSyn yeast inh | TDP-43 yeast inh
COc1ccc(CN2CSC(=S)N(Cc3ccc(OC)cc3)C2)cc1 | 4.1% | -7.9% | -2.4 | i | -5.0% | 31.6µM*
O=C(Nc1ccc(C(=O)N2CCCC2)cc1)c1ccccc1Br | -4.2% | -1.4% | -1.3 | i | -3.8% | -10.8%
COc1cc2c(oc(=O)c3cc(C)cc(OC)c32)c2c(C3OC(C)C(O)C(C)(O)C3O)ccc(O)c12 (stereo not drawn) | x | x | 0.5 | i | 6.31µM* | u
CC(C)(C)N1C(=O)[C@H]2[C@H]3[C@H](O)[C@H](O)C/C(=N/OC[C@@H](O)COCc4ccco4)[C@@H]3CC[C@@H]2C1=O | -1.1%[15.3 µM] | x | x | x | x | x
Cc1cc(C(=O)Nc2nnc(C(F)(F)F)s2)cs1 | -3.0% | 2.0% | -33.7* | i | 0.4% | 4.3%
Cc1c(C(=O)c2ccc(Cl)cc2Cl)cnc2cc3c(cc12)OCO3 | -19.3% | 12.6µM* | -0.6 | i | 2.8% | u
N[C@H](C(=O)O)C1C(C(=O)O)C1C(=O)O (stereo partly drawn) | 3.3% | x | x | x | x | x
COc1ccccc1NC(=O)Cn1c(=O)n(-c2ccc(C)cc2)c(=O)c2c1cnn2C | -3.4% | x | x | x | x | 7.6%
O=C(Nc1ccc2nc(-c3ccco3)c(-c3ccco3)nc2c1)N1CCCC1 | x | x | x | x | -1.7% | x
CN1CCN(c2nc(C(N)=O)cc(-c3ccccc3)n2)CC1 | -14.5% | -4.1% | -1.4 | i | 3.1% | -2.8%
O=C(Nc1nccs1)c1ccc(S(=O)(=O)NCC2CCCCC2)cc1 | 14.1µM* | -4.5% | -1.0 | i | 5.0% | -8.7%
COc1ccccc1CNC(=O)c1ccc(-c2nc(CS(=O)c3ccc(C)cc3)c(C)o2)cc1 (stereo not drawn) | 55.6% | x | x | x | x | 20.4%
CCOC(=O)c1cc(-c2ccc(C)cc2)n(CCC(=O)NC(C)CC)c1C (stereo not drawn) | -15.6% | 0.3% | 0.1 | i | 0.9% | 14.1µM*
COc1ccc(OC)c(-c2nn(-c3ccccc3)cc2C(=O)N2CCc3ccccc3C2)c1 | x | u | 1.0 | i | -1.8%[1.84 µM] | 12.6µM*
Nc1nnc(CSCc2ccccc2Cl)s1 | u | -1.0% | 0.7 | i | 0.2% | -6.7%[1.82 µM]
O=C1C=C(NCc2ccccc2)CCC1 | -10.0% | -0.2% | -3.9 | i | -1.9% | -8.3%
COc1ccc(S(=O)(=O)Nc2noc3ccccc23)cc1 | 7.4% | 7.0% | 1.8 | i | -4.4% | 11.2µM*
Fc1cccc(CNc2ncnc3ccc(-c4cccnc4)cc23)c1 | x | -10.8% | x | x | x | x
N#Cc1nc(N)nc(N2CCCCC2)n1 | x | x | x | x | -8.7% | x
CN1[C@@H]2CC[C@@H]1CC(OC(=O)[C@H](CO)c1ccccc1)C2 (stereo partly drawn) | -7.7% | x | x | x | x | x
COC(CNC(=O)C1CCN(S(=O)(=O)c2cccc3nsnc23)CC1)OC | -3.9% | -1.5% | -75.3* | x | -22.4% | -5.0%
CN(C)c1ccc(/C=C/c2sc3ccccc3[n+]2CCCCI)cc1 | x | x | x | x | -49.2% | x
Cc1cc(SCC(=O)N/N=C/c2ccc(O)c(O)c2)c(C)cc1Br | 22.4µM* | 7.9% | -0.8 | i | 1.1% | 0.0%
COc1cc2ccccc2cc1C(=O)N1CCN(C(C)=O)CC1 | -0.5% | -0.6% | -1.7 | i | -1.5% | 11.3%
